Compounds with a hit are over-represented: about 1.4% of the library has one in this group of screens.
MenB inh: blocks the Mycobacterium tuberculosis MenB enzyme; AID 540299; MenB enzyme assay, absorbance read-out; P9WNP5; inhibition, % (test concentration not listed); hit rate 0.43% among 100,000; in the data active = inhibition above about 21%, passing the limit was not always enough
Target sequence (P9WNP5 whole entry, looked up): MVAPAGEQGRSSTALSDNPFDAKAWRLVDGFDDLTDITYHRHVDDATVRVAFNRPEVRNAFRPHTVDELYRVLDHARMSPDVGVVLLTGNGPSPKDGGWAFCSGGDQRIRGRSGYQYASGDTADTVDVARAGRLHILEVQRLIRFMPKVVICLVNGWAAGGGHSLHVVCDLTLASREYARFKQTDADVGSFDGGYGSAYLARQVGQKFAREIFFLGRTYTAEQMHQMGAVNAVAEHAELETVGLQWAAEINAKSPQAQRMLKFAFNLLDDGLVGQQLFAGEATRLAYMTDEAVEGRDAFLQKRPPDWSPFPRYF
MbtI inh: blocks the Mycobacterium tuberculosis siderophore enzyme MbtI | P9WFX0 | purified MbtI enzyme, fluorescence intensity read-out | inhibition, % (test concentration not listed) | hit rate 0.89% among 100,000 | AID 493033; in the data active = inhibition mostly above about 56%, no sharp cut-off; inactive = mostly below about 77%
Polio RdRp inh: inhibitors of poliovirus RNA polymerase binding and polymerization. P03300. poliovirus polymerase elongation, fluorescence polarization; active compounds read low. % elongation, % (compound at 16.7 µg/mL). hit rate 0.66% among 150,000. AID 588519; in the data active = % elongation below about 90%
AID504770: E. coli YBA685 growth inhibition, screen for V. cholerae RctB inhibitors; E. coli YBA685 rctB-dependent plasmid, OD600 growth, 3 h; active compounds read low; z-score (concentration not given with the values); hit rate 0.27% among 130,000; AID 504770; in the data active = z-score below about -2, passing the limit was not always enough
Each line names hits and unclear results; the compound was inactive in the other large screens; ! = not confirmed by another sample.

O=C(Oc1ccc(O)cc1)C12CC3CC(CC(C3)C1)C2	MbtI inh 97
Cc1ccc(S(=O)(=O)c2ccc(C)cc2)cc1	none
CCOC(=O)C1=C(C)OC2(O)c3ccccc3C(=O)C12O (configuration not stated)	Polio RdRp inh 56
Cc1ccc(NC(=O)CSc2nc3n[nH]c(C)c3c(=N)n2-c2cccc(C)c2)cc1	none (no result: MenB inh, MbtI inh, AID504770)
Nc1ccc(N2CCOCC2)c(N)c1	Polio RdRp inh 56.0
COCCN1C(=O)c2ccccc2C(C(=O)Nc2ccc(C(=O)OC)cc2)C1c1cccs1 (configuration not stated)	none
CN(CC(=O)Nc1ccc(N2CCOCC2)cc1)Cn1nc(Nc2ccccc2F)sc1=S	MbtI inh 99
CCOC(=O)c1c(N)sc(N)c1C(=O)OCC	MbtI inh 97
COC(=O)C(C)N1C(=O)S/C(=C/c2ccc(N3CCCCCC3)o2)C1=O (configuration not stated)	MbtI inh 53
CCN(CCO)C1CC(=O)N(c2ccccc2C)C1=O (configuration not stated)	MbtI inh 100
Cc1csc2ncnc(N3CCN(C(=S)NCC4CC4)CC3)c12	Polio RdRp inh 88
COc1ccc(Nc2cnnc3c(Cl)cccc23)cc1OC	none
O=C(Nc1sc2c(c1C(=O)NCc1ccco1)CCC2)c1cccs1	none
Cc1ccc(Cl)cc1NC(=O)Cn1c(=O)c(CNc2ccccc2)cc2cc3c(cc21)OCCO3	none (no result: MenB inh, MbtI inh, AID504770)
Cc1ccc(C)n1-c1cccc(C(=O)O)c1	Polio RdRp inh 34.0 (no result: MbtI inh)
O=C(O)Cn1cccn1	none
Cn1nc(C(=O)N2CCN(c3ccc(Cl)cc3)CC2)c2c1-c1ccccc1SC2	none (no result: MenB inh, MbtI inh, AID504770)
O=S(=O)(c1ccc(NCCCn2ccnc2)nc1)N1CCCC1	none
O=C(O)c1c(CN2CCN(c3ccccc3)CC2)c(O)c2ccccc2c1O	Polio RdRp inh 86
Nn1c(CCC2CCCCC2)n[nH]c1=S	MbtI inh 85.9, Polio RdRp inh 81.0
O=C(c1cccs1)c1cnc2ncccn12	none
NC(=O)Cc1c[nH]c2ccccc12	none
CCC(=O)C1(Sc2nc3ccccc3[nH]2)CC(C)(C)OC1=O (configuration not stated)	MbtI inh 102
S=C(NC1CCCCC1)Sc1ccc(Cl)cc1	MbtI inh 56
COC(=O)c1sc(=S)n(-c2cccc(OC)c2)c1N	MbtI inh 96
CNC(=O)C1c2ccccc2Oc2ccccc21	none
O=c1oc2ccc(Cl)cc2cc1-c1nc2ccccc2s1	none (no result: MbtI inh)
CCC(C)n1c(=O)[nH][nH]c1=S (configuration not stated)	MbtI inh 51
Cn1nnnc1SCC(=O)N1c2ccccc2Sc2ccccc21	none
C=CCn1c(CSCc2ccc(F)cc2)n[nH]c1=S	MbtI inh 64
O=c1n(CN2CCOCC2)c2ccccc2n1CN1CCOCC1	none (no result: MbtI inh)
O=C1C=CC(=O)N1CC1CCCO1 (configuration not stated)	MbtI inh 61.5 (no result: MenB inh)
Nn1c(=S)[nH]nc(Cc2ccco2)c1=O	Polio RdRp inh 73 (no result: MbtI inh)
C=CCn1c(NC(=O)c2ccccc2)c(C(=O)OCC)sc1=S	MbtI inh 78
COC(=O)c1sc(=S)n(-c2cc(OC)ccc2OC)c1N	none
Cc1cc(NC(=O)CN(C)Cc2c(C)nn(-c3ccccc3)c2C)no1	none
Cc1ccc(C)c(SCC(=O)NC(C)C(c2ccccc2)N2CCOCC2)c1 (configuration not stated)	Polio RdRp inh 88.0 (no result: MenB inh)
COc1ccccc1C(=O)Nc1ccccc1C(=O)N1CCCCC1	none
COc1ccccc1Nc1nn2c(=O)c3ccc(C(=O)NCCCOC(C)C)cc3nc2s1	none (no result: MenB inh, MbtI inh, AID504770)
CCS(=O)(=O)c1ccc2oc(Nc3cc(C)cc(C)c3)nc2c1	none
Cc1ccc(-c2n[nH]c(=S)[nH]c2=O)cc1	none
COc1ccccc1NC(=O)CSCC(N)=O	MbtI inh 95.4
CSC(N)=Nc1ccc(Cl)cc1	AID504770 -2.55! (no result: MenB inh, MbtI inh, Polio RdRp inh)
CCOC(=O)Cc1nnc(NC(=O)C(CC)Sc2nc3ccccc3[nH]2)s1 (configuration not stated)	none (no result: MenB inh, MbtI inh, Polio RdRp inh)
COCc1nnc(NC(=O)Cc2ccccc2)s1	none (no result: MbtI inh)
O=C(Nc1ccccc1I)c1ccccc1	none
CC1=C/C(=C/N(C)c2ccccc2)C(=O)S1	none
O=c1n(-c2cccc(Cl)c2)c(=O)n(Cc2cccc(F)c2)n1Cc1cccc(F)c1	none
COc1ccc(-c2cn3c(n2)sc2cc(C(=O)NCCCN4CCCCC4)ccc23)cc1	Polio RdRp inh 90 (no result: MenB inh, MbtI inh, AID504770)
Cc1ccc2nc(SCC(N)=O)oc2c1	MenB inh 33
CC(=O)Oc1c(Br)cc2oc(=O)sc2c1Br	MbtI inh 91
Cc1cc(Br)cc(C)c1OCCCN(C)C	Polio RdRp inh 88.0
O=C(CNS(=O)(=O)c1ccccc1)Nc1ccc2c(c1)OCO2	MenB inh 55.9
O=C(COc1ccccc1Br)N1CCCCCC1	none (no result: MenB inh, Polio RdRp inh)
O=C(CCS(=O)(=O)c1ccccc1)N(Cc1cccnc1)c1nc2ccc(F)cc2s1	none (no result: MenB inh, MbtI inh, AID504770)
O=S(=O)(c1ccc(Cl)cc1)N(O)c1ccc(Cl)cc1	MbtI inh 88
COC(=O)c1ccc(OC)c(CN2CCN(Cc3ccc(C)cc3)S2(=O)=O)c1	none
Oc1ccc(CN2CCN(c3ccccc3)CC2)c2cccnc12	none
Cc1ccc(CNc2n[nH]c(=S)s2)cc1	none (no result: MenB inh, MbtI inh, Polio RdRp inh)
O=C(O)CO/N=C/c1ccccc1	none
O=C(Nc1nc2ccc3ccccc3c2s1)c1cccs1	none (no result: MenB inh, MbtI inh, Polio RdRp inh)
Cc1cc(C)c(C(=O)O)c(Cl)n1	Polio RdRp inh 80
S=C(c1c[nH]c2ccccc12)N1CCCC1	none
Cc1ccc(S(=O)(=O)N=C2C=CC(=NS(=O)(=O)c3ccc(C)cc3)C=C2)cc1	MbtI inh 71.5
C=CCn1cnc2c1c(=O)[nH]c(=O)n2C	none
O=S(=O)(c1ccc(=S)[nH]c1)N1CCCCCC1	MbtI inh 95
COc1ccccc1NC(=O)CSC(=O)c1ccccc1	MbtI inh 87 (no result: MenB inh)
Cc1cc(C)c(NC(=O)CSc2nc(=O)n(Cc3ccco3)c3c2CCC3)c(C)c1	none (no result: MenB inh, MbtI inh, AID504770)
Cc1cc(C(=O)NC2CCCCCC2)no1	none
Clc1ccc(Cn2nnc3ccccc32)cc1Cl	none
NNc1ccc(Cl)c(Cl)c1	AID504770 -3.6 (no result: MenB inh)
COc1ccc(Cn2c(=O)[nH]c3cc(C(=O)N4CCN(c5cccc(Cl)c5)CC4)ccc3c2=O)cc1	none (no result: MenB inh, MbtI inh, AID504770)
O=C(O)/C=N/NC(=O)c1ccccc1	none
O=C(Oc1cc(Cl)cc(Cl)c1)C12CC3CC(CC(C3)C1)C2	none
CC(C)[N+]1(C)C2CCC1CC(OC(=O)C(CO)c1ccccc1)C2 (configuration not stated)	none (no result: AID504770)
CC1OS(=O)OC1(c1ccccc1)c1ccccc1 (configuration not stated)	Polio RdRp inh 89.0 (no result: MbtI inh)
CSc1nc2c([nH]c3ccccc32)c(=O)n1-c1ccccc1	none (no result: MenB inh, MbtI inh, Polio RdRp inh)

Screening results deposited in PubChem by ICCB-Longwood Screening Facility, Harvard Medical School.
